Rows were chosen to be rich in hits. Some 11% of all compounds tested hit in one or more screens of this group.
PI5P4K alpha inh: PI5P4K alpha (human) kinase inhibition. P48426. PI5P4Kalpha enzyme, ADP-Glo luminescence, 60 min; active compounds read low. max response, %. hit rate 1.2% among 330,000; active means max response of -50% or lower; inconclusive means between -30% and -50%; inactive means -30% or higher; further: value at the top dose of about 77 µM; on the % scale 0 is the no-effect control and ±100 the full control effect
Target sequence (P48426 whole entry, looked up): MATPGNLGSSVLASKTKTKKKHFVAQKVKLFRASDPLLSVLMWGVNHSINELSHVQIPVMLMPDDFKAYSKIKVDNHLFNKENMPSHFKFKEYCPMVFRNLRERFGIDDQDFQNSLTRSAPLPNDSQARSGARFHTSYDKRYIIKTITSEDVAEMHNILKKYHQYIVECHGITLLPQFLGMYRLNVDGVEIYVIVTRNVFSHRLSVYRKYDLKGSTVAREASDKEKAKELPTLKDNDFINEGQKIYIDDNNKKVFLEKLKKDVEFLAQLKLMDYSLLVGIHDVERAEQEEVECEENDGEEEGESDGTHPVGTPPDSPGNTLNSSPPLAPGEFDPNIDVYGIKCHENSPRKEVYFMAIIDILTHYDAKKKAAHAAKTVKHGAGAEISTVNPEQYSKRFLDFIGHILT
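Controls without substrate or without enzyme flank wells where PI5P4Kalpha converts substrate using 5 microM ATP (final). Incubation lasts 60 minutes at room temperature; ADP formed is read by ADP-Glo luminescence.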
BAZ2B block: blocks human BAZ2B; Potency, µM (highest dose often 114 µM), without a hit: top-dose activity change, negative = inhibition, usual class: inhibitors; Q9UIF8; hit rate 4.4% among 360,000; AlphaScreen BAZ2B-H3K14Ac peptide displacement; further: potency means the concentration at half of the fitted maximal effect; on the % scale 0 is the no-effect control and ±100 the full control effect; nearly all actives have a fitted effect of over 60% in size
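BAZ2B 50 nM plus b-H3(5-23)K14Ac 50 nM, PBS pH 7.4/0.01% Tween-20, 30 min RT; compound added (max 110 uM), 30 min RT; streptavidin donor/Ni-chelate acceptor beads 10 ug/mL final, 20 min dark; AlphaScreen read.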
L3MBTL1 inh: L3MBTL1 (human) inhibition; AlphaScreen L3MBTL1–H3K9me1 peptide binding; hit rate 0.66% among 230,000; Q9Y468; Potency, µM (highest dose often 57.1 µM), inactives show top-dose activity, negative = inhibition, actives largely listed as inhibitors; AID 485360; further: potency means the concentration at half of the fitted maximal effect; on the % scale 0 is the no-effect control and ±100 the full control effect; nearly all actives have a fitted effect of over 60% in size
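AlphaScreen assay: L3MBTL1 (50 nM final) was preincubated 30 min at room temperature with biotinylated H3(1-15)K9me1 peptide (75 nM final), then 30 min with library compounds; streptavidin donor and nickel chelate acceptor beads (10 ug/mL final) added, 30 min dark.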
JMJD2A Tudor inh: inhibitors of human JMJD2A Tudor domain. hit rate 4.4% among 390,000. O75164. AlphaScreen JMJD2A-Tudor / H3K4me3 peptide binding. Potency, µM (series often up to 114 µM), for inactives: top-dose activity change, negative = inhibition, actives largely listed as inhibitors; further: potency means the concentration at half of the fitted maximal effect; on the % scale 0 is the no-effect control and ±100 the full control effect; nearly all actives have a fitted effect of over 50% in size
HP1b chromo inh: HP1-beta chromodomain-methylated histone interaction inhibition; Potency, µM (series often up to 114 µM), without a hit: at the highest dose activity change, negative = inhibition, actives largely listed as inhibitors; AlphaScreen HP1-beta / biotin-H3K9me3 peptide binding; hit rate 0.56% among 390,000; further: potency means the concentration at half of the fitted maximal effect; nearly all actives have a fitted effect of over 70% in size
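HP1-beta protein (50 nM final) preincubated 30 min at room temperature with biotinylated H3(1-18)K9me3 peptide (50 nM) in PBS pH 7.4, 0.01% Tween-20, then compound added for 30 min. AlphaScreen streptavidin donor/nickel chelate acceptor beads (10 ug/mL final), 30 min dark, luminescence read.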
G9a inh: blocks human histone lysine methyltransferase G9a. hit rate 8.8% among 350,000. G9a H3K9 monomethylation, AlphaScreen, 2 h. Potency, µM (doses to about 102 µM), for inactives: at the top dose activity, negative = inhibition, most hits filed as inhibitors; further: potency means the concentration at half of the fitted maximal effect; on the % scale 0 is the no-effect control and ±100 the full control effect; nearly all actives have a fitted effect of over 75% in size
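G9a (20 nM) preincubated 15 min RT with compounds, then 500 nM biotinylated H3K9 peptide and 20 uM SAM added; 2 h RT reaction. Monomethyl-H3K9 product detected by AlphaScreen with anti-H3K9me1 antibody, streptavidin donor and anti-rabbit IgG acceptor beads.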
Numbers without * were called inactive; ? = inconclusive; . = not tested or not shown; [ ] = remark or other dose. Unless noted, the call rests on the fitted dose curve; in most records, active means well fitted inhibition curve with a large enough effect; inconclusive means small, poorly fitted or top-dose-only effect; inactive means no such curve, though single readings can be large or run the other way.

SMILES | PI5P4K alpha inh | BAZ2B block | L3MBTL1 inh | JMJD2A Tudor inh | HP1b chromo inh | G9a inh
Cc1cccc(C(C)C)c1NC(=O)c1ccc2c(c1)CCCN2S(C)(=O)=O | . | -12% | . | -22% | 56% | 10%[59 µM]
CCOc1ccc(CN2C(=O)c3ccccc3Sc3ccc(C(=O)NCc4ccco4)cc32)cc1 | . | . | . | -18% | 11% | -24%[59 µM]
CCOC(=O)c1cc(CC)sc1NC(=O)c1cc([N+](=O)[O-])ccc1N1CCOCC1 | 0 | -11% | -10% | -24%[57.1 µM] | -33% | 11µM*
COc1ccc(-c2onc(C)c2C)cc1S(=O)(=O)N(C)Cc1ccccc1 | . | -4% | . | -6% | 79% | -4%[59 µM]
CCn1cnc2cc(NS(=O)(=O)c3ccc(C)cc3)ccc21 | . | -30% | . | -14% | 22% | -43%[59 µM]
CCN1C(=O)/C(=C/C=C2\C=CN(CC)c3ccccc32)SC1=S | -14 | 2µM* | -18% | ? | 3.5µM* | 8.9µM*
O=[N+]([O-])C1=CC=C2C(=NC3(CCCCC3)N2O)C1=NC1CCCCC1 | . | 3.2µM* | -9% | ? | 13µM* | .
N#Cc1c(NC(=O)c2cc(C3CC3)on2)sc2c1CCC2 | -26 | -10% | -3% | -31% | -16% | 40µM*
O[C@@H]1[C@@H]2c3cc4c(cc3CN3CCC(=C[C@@H]1O)[C@H]23)OCO4 | . | . | . | . | . | 20%[21.5 µM]
Cc1nc2ccn(Cc3ccccc3)c(=O)c2cc1C(=O)Nc1ccc(F)cc1Cl | . | -2% | . | 4% | 50% | 3%[59 µM]
COc1ccc(N2CCN(CC(=O)Nc3ccc(SC(F)F)cc3)CC2)cc1 | -5 | 40µM* | -19% | ? | -15% | ?
Cc1cccc(C)c1-n1c(C)cc(/C=N/NC(N)=S)c1C | -3 | 45µM* | . | 50µM* | -63% | 50µM*
O=C(CSc1ccsc1[N+](=O)[O-])N1CCN(c2ccc(Cl)cc2)CC1 | -62* | ? | ? | ? | -16% | 50µM*
CCc1nn(CC(=O)NC2CC2)c(=O)c2cc3ccccc3n12 | . | 27% | . | 0% | 64% | 26%[59 µM]
Cc1c(N=Nc2ccc(O)cc2)c(=O)n(-c2ccccc2)n1C | 3 | ? | ? | -22% | 14% | -1%
Cc1ccc(N(C)C(=O)c2cc(S(=O)(=O)N3CCOCC3)cn2C)cc1 | . | -2% | . | -22% | 8% | -2%[59 µM]
CCOc1ccc2nc(SCC(=O)NCc3ccc(OC)c(OC)c3)[nH]c2c1 | -19 | -12% | 1% | -24% | -14% | 0%
CN1CCN(c2ncc3nc(-c4ccccc4)c(=O)n(-c4ccccc4)c3n2)CC1 | . | . | . | . | . | -1%[12.7 µM]
CC(C)Oc1ccc(CN2CCc3nc(Nc4ccc5c(c4)OCCO5)ncc3C2)cc1 | . | 32µM* | . | 32µM* | -17% | -26%[12.7 µM]
CCOc1ccc(-c2nn(CC(=O)NC3CCCC3)c3c2cnc2ccc(F)cc23)cc1 | . | -8% | . | -12% | 88% | 19%[59 µM]
CCc1nn(CC(=O)NC2CCN(Cc3ccccc3)CC2)c(=O)c2cc3cc(F)ccc3n12 | -4 | -10%[57.1 µM] | . | -10% | 30% | 45µM*
COC(=O)c1nnn(CC(=O)Nc2cc(F)ccc2F)c1C(=O)OC | . | 41% | . | -16% | 67% | 46%[59 µM]
CCOC(=O)c1ccc2c(c1)C1C=CCC1C(C(=O)O)N2 (stereo not drawn) | . | 6.3µM* | 3.2µM* | . | . | 3.2µM*
O=C(O)c1ccc2c(=O)[nH]c(CN3CCOCC3)nc2c1 | ? | ? | . | 35µM* | 14% | ?
C=CCNC(=S)/N=c1/ccccn1C | 1 | -14% | 7% | 4% | 17% | 35µM*
O=C1c2ccccc2C(Nc2ccc3c(c2)OCCO3)N1c1ccccn1 (stereo not drawn) | 1 | ? | -10% | ? | -25% | -42%[59 µM]
COc1ccc(OC)c(Nc2nc(-c3sc(NC(=O)CC(C)C)nc3C)cs2)c1 | -2 | ? | -10% | 45µM* | ? | 8.9µM*
CCOc1ccc(OCC)c(NS(=O)(=O)c2ccc(-c3coc(C)n3)cc2)c1 | . | -29% | . | -32% | 22%[57 µM] | -5%[59 µM]
